The assay relates to HL-1. The assay can be described thus: protection of cardiomyocytes from stress damage, SAR follow-up, cell-based, panel, H9c2 and HL-1, ATP luminescence, set 2 (AID 651871).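 Note: cells exposed to stressor for 2 h before ATP readout; reference of the scale not given here.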 Particulars: H9c2/HL-1 cardiomyocytes, 2-deoxyglucose stress, with 2-deoxyglucose; run 7, at 79 µM (top of the series).

Values joined by “and” are separate entries in the source; they are usually repeats but may differ in a detail not shown here. Identical values can stand only once.

As to `COc1ccc2nc(-c3cc(OC)c(OC)c(OC)c3)cc(C(=O)NCC(=O)Nc3ccc(C(C)=O)cc3)c2c1`, the activity (protection/inhibition) was 38%.

With `COc1ccc2c(c1OC)C(=O)N1c3ccccc3C(=O)N(Cc3cccc(Cl)c3Cl)C21` (stereo not drawn), the activity (protection/inhibition) is 48.9% and 20.1% and -9.92%.

As to `CCOC(=O)c1cccc(NC(=O)CNC(=O)c2cc(-c3cc(OC)c(OC)c(OC)c3)nc3ccccc23)c1`, the activity (protection/inhibition) turned out to be 54.3%.

(Values after PubChem BioAssay AID651871 (Sanford-Burnham Center for Chemical Genomics, 2012).)
